Among all 68,000 compounds or so, about 2,700 (4%) showed an effect of 50% or more. The sample as a whole holds a higher share of strong results than the screen did.

Results on 52 compounds are retold here after ChEMBL document CHEMBL4513216, “Probing the Open Global Health Chemical Diversity Library for Multistage-Active Starting Points for Next-Generation Antimalarials” (ACS Infect Dis, 2020).

The subject of this assay is Plasmodium berghei. Description: Screen against P. berghei liver stage (PbLuc), transformed with Luciferase, at 2uM. Format: functional, HepG2. The settings on record: tested at 2 uM.
`Cc1nc(CN2CCCC(N(C)Cc3nc(CC(C)C)no3)C2)no1` (configuration not stated): the INHIBITION was 23.86%.
Then `Cc1cc(C[C@@H]2COC[C@@H]2NC(=O)CCN2Cc3ccccc3C2)on1`, with 14.1%; and `CCC(=O)CNC(=O)CCn1nc2ccccn2c1=O`, with -12.95%; and `Cc1cc(C(F)(F)F)c2c(=O)n(Cc3cc(C)on3)n(C)c2n1`, with 1.36%.
Then `CCOCC(=O)Nc1cccc(Oc2ccccn2)c1`, with 67.68%; and `COc1ccc2cc(C(=O)N3CCCCC3Cn3cccn3)[nH]c2c1` (configuration not stated), with -28.85%; and `Cc1cccn2c(CNC(C)CCc3ccc(O)cc3)cnc12` (configuration not stated), with -19.78%.
For `CN(Cc1ccncc1)CC(c1cccs1)N1CCOCC1` (configuration not stated) the value was -10.66%; for `Cc1ccnc(N2CCC(OCCN3CCCCC3)C2)n1` (configuration not stated), 12.29%.
`CN(C)CCNc1cc(-c2ncccc2Cl)c2cc[nH]c2n1`: the INHIBITION amounted to 10.22%.
Regarding `CC1c2ncc(COc3cccnc3)n2CCN1C(=O)C1=CCCCC1` (configuration not stated), the INHIBITION stood at 52.36%.
For `Cn1cc(N2CCN(c3ccc(C#N)cc3Br)CC2=O)cn1` the value was 42.2%; for `COC(=O)c1ccn(COc2ccccc2Cl)n1`, 8.41%; for `O=C(C1CC1)N1CCC2(CC1)OCCO2`, 56.99%.
Then `CCc1ncc(C(=O)NCC2CCN(Cc3ccncc3)CC2)cn1`, with -6.29%.
Then `CC(C)NC(=O)CCNC(=O)CCc1cc(Cl)cs1`, with -31.42%; and `CCOc1cc(C(=O)N2CCCC(c3noc(C(C)C)n3)C2)ccn1` (configuration not stated), with 64.16%.
Turning to `CCc1nc(C2CCCN2CCCSC)no1` (configuration not stated), the INHIBITION was determined as 55.92%.
Then `Cc1ccc2[nH]c(C3CCN(C)CC3)nc2c1`, with -5.34%.
Then `N#CCSCCCN1CCC(C(=O)N2CCCCCC2)CC1`, with -28.22%; and `COc1ccc(CN2CCC=C(C(C)NC(C)=O)C2)cc1` (configuration not stated), with 60.13%.
Then `O=c1c2c[nH]c(N3CCCCC3)nc-2cn1-c1ccc2c(c1)OCO2`, with 33.2%; and `CS(=O)(=O)NCC(Cc1cccc(F)c1)N1CCNC1=O` (configuration not stated), with 22.27%; and `CCCC(=O)N1CCOC2(COCCN(CC(=O)NC)C2)C1` (configuration not stated), with 43.03%.
`Cc1nsc(NC(=O)N2CCC(C(C)(C)O)CC2)n1`: the INHIBITION was -0.55%.
For `Cc1ncsc1COC(=O)c1cccc2c1OCCO2` the value was 38.1%.
Then `Cc1cc(C(=O)N2CCc3c(ncnc3N3CCOCC3)C2)[nH]n1`, with -0.79%.
For `COC1CCN(CCNC(=O)NCC(C)c2cccc(C)c2)CC1` (configuration not stated) the value was 38.83%.
On to `COCc1cc(N(C)Cc2cnccn2)nc(C(C)(C)C)n1`, for which the INHIBITION is given as 10.03%.
Then `CS(=O)(=O)N1C[C@H]2CCCN(Cc3nccs3)[C@H]2C1`, with 14.65%; and `CCO[C@@H]1C[C@H]2CN(S(=O)(=O)c3cccs3)CCN2C1`, with -49.68%; and `CCn1cc(-c2cc(C(F)F)n3nc(CC(=O)O)nc3n2)cn1`, with -20.05%.
For `Fc1cccc(Cl)c1Cn1ncnc1CSCCN1CCCC1`, the INHIBITION is 2.76%.
For `CCC(CN1CCOCC1)n1cncc1-c1ccc2c(c1)CCN2CC` (configuration not stated) the value was 8.33%.
On to `Cc1nc(NCc2ccccn2)c2c(n1)c(C)nn2C`, for which the INHIBITION is -40.15%.
Then `CC1c2ncc(Cn3cccn3)n2CCN1Cc1ccc(F)cc1` (configuration not stated), with 17.24%; and `NCC1(c2cccc(C(F)(F)F)c2)CCC1`, with 39.97%.
For `CC(Cc1ccco1)NC(=O)Nc1ccc(N2CCCC2)nc1` (configuration not stated) the value was 5.91%; for `Cc1nn(C)c(N2CCOCC2)c1CNCC1CCS(=O)(=O)C1` (configuration not stated), 5.17%; for `CN(CCc1ccccc1)Cc1cc(C(=O)N2CCSCC2)no1`, 72.05%.
Take `CCS(=O)(=O)NCc1cc(Br)c(OC)c(OC)c1`: the INHIBITION is recorded as 68.69%.
Regarding `COc1ccc(C[C@H]2CN(Cc3ccoc3)CC[C@H]2OC)cc1`, the INHIBITION worked out at 10.71%.
Then `O=C(c1c[nH]c(=O)[nH]1)N1CCc2ccccc21`, with -63.68%; and `CS(=O)(=O)c1cccc(C(=O)NCCCN2CCc3ccccc3C2)c1`, with 5.59%; and `Cc1ccc(C)c(OCC(=O)NC2CCN(c3ccccn3)CC2)c1`, with 63.89%.
Then `O=C1CCCC2=C1C(c1ccccc1Cl)C1C(=O)NN=C1N2` (configuration not stated), with 31.66%.
Take `CC(C)OCCCN1CCCC(c2nc3ccccc3n2C(C)C)C1` (configuration not stated): the INHIBITION was determined as -25.8%.
For `O=C(NCc1nnc2ccccn12)N1CCOC(c2ccsc2)C1` (configuration not stated) the value was 63.39%.
For `COc1ccc(OC2CCN(C(=O)CCc3n[nH]c(N)n3)CC2)cc1` the value was -88.55%; for `NC(=O)c1nc(COc2ccc3c(c2)OCO3)no1`, 54.49%.
With `O=C(O)C(c1ccc2c(c1)OCCO2)N1CCCCCC1` (configuration not stated), the INHIBITION is 19.56%.
For `CCCN(CC(=O)NC)C(=O)c1ccc(-c2nc(C)cs2)cc1` the value was 46.98%.
